Measured values: PubChem BioAssay AID1508601 (ICCB-Longwood Screening Facility, Harvard Medical School, 2020)
In all, about 5,700 compounds went through this assay and about 85 (1%) were called active. The sample holds actives, similar compounds and a random draw of the others, so the mix is not that of the screen. Cut-off read from the data, not from the text of the source: active = p53-positive nuclei above about 36% (passing the limit was not always enough); inactive = the rest.

What was measured:
[1] = nuclear p53 accumulation, HPV+ cells – imaging, p53-positive nuclei imaging, 24 h, 48 h (AID 1508601); conditions: 24/48 h
[2] = target: Cellular tumor antigen p53 (Homo sapiens) (UniProt P04637); test: as above; conditions: 24/48 h, stronger effect = higher value
[3] = measured here: cell number at 24 h, Library stock concentration: 80 uM
[4] = measured here: cell number at 24 h, Library stock concentration: 400 uM
[5] = measured here: cell number at 24 h, Library stock concentration: 2 mM
[6] = measured here: cell number at 24 h, Library stock concentration: 10 mM
[7] = measured here: cell number at 48 h, Library stock concentration: 80 uM
[8] = measured here: cell number at 48 h, Library stock concentration: 400 uM
[9] = measured here: cell number at 48 h, Library stock concentration: 2 mM
[10] = measured here: cell number at 48 h, Library stock concentration: 10 mM
[11] = Library stock concentration: 80 uM
[12] = Library stock concentration: 400 uM
[13] = Library stock concentration: 2 mM
[14] = Library stock concentration: 10 mM
[15] = measured here: p53 positive nuclei at 24 h, Library stock concentration: 80 uM
[16] = measured here: p53 positive nuclei at 24 h, Library stock concentration: 400 uM
[17] = measured here: p53 positive nuclei at 24 h, Library stock concentration: 2 mM
[18] = measured here: p53 positive nuclei at 24 h, Library stock concentration: 10 mM
[19] = measured here: cell number at 24 h, Library stock concentration: 3.33 mM
[20] = measured here: cell number at 48 h, Library stock concentration: 3.33 mM
[21] = Library stock concentration: 3.33 mM
[22] = measured here: p53 positive nuclei at 24 h, Library stock concentration: 3.33 mM
[23] = measured here: cell number at 24 h, concentration not given here
[24] = measured here: cell number at 48 h, concentration not given here
[25] = measured here: p53 positive nuclei at 24 h, concentration not given here
[26] = measured here: cell number at 24 h, Library stock concentration: 46 uM
[27] = measured here: cell number at 24 h, Library stock concentration: 278 uM
[28] = measured here: cell number at 24 h, Library stock concentration: 1.67 mM
[29] = measured here: cell number at 48 h, Library stock concentration: 46 uM
[30] = measured here: cell number at 48 h, Library stock concentration: 278 uM
[31] = measured here: cell number at 48 h, Library stock concentration: 1.67 mM
[32] = Library stock concentration: 46 uM
[33] = Library stock concentration: 278 uM
[34] = Library stock concentration: 1.67 mM
[35] = measured here: p53 positive nuclei at 24 h, Library stock concentration: 46 uM
[36] = measured here: p53 positive nuclei at 24 h, Library stock concentration: 278 uM
[37] = measured here: p53 positive nuclei at 24 h, Library stock concentration: 1.67 mM

Sequence of Cellular tumor antigen p53 (Homo sapiens) (P04637 whole entry, looked up): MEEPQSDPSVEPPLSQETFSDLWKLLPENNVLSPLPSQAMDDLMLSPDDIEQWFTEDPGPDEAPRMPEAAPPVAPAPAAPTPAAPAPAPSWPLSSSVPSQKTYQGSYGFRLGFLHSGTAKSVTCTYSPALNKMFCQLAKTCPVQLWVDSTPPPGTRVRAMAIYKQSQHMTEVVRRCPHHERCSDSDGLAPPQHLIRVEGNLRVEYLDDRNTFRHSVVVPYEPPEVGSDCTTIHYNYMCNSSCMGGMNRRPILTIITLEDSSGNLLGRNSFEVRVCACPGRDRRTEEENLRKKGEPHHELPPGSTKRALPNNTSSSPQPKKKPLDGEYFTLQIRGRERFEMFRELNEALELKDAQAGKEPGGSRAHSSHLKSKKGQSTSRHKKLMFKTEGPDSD

CN1CCC(c2c(O)cc(O)c3c(=O)cc(-c4ccccc4Cl)oc23)C(O)C1 (centres undefined)
nuclei count, normalised [1, 3]: 79.6%
nuclei count, normalised [1, 4]: 49.2%
nuclei count, normalised [1, 5]: 29.8%
nuclei count, normalised [1, 6]: 27.6%
nuclei count, normalised [1, 7]: 57.1%
nuclei count, normalised [1, 8]: 29.5%
nuclei count, normalised [1, 9]: 16%
nuclei count, normalised [1, 10]: 17.8%
p53-positive nuclei, normalised [2, 11]: 5.98% (inactive)
p53-positive nuclei, normalised [2, 12]: 41.3% (inactive)
p53-positive nuclei, normalised [2, 13]: 13.9% (inactive)
p53-positive nuclei, normalised [2, 14]: 7.27% (inactive)
p53-positive nuclei, normalised [2, 15]: 1.3%
p53-positive nuclei, normalised [2, 16]: 7.22%
p53-positive nuclei, normalised [2, 17]: 0.675%
p53-positive nuclei, normalised [2, 18]: 0.446%

CN1CC[C@H](c2c(O)cc(O)c3c(=O)cc(-c4ccccc4Cl)oc23)C(O)C1 (some centres undefined)
nuclei count, normalised [1, 3]: 104%
nuclei count, normalised [1, 4]: 38.3%
nuclei count, normalised [1, 5]: 28.8%
nuclei count, normalised [1, 19]: 19.7%
nuclei count, normalised [1, 6]: 27.3%
nuclei count, normalised [1, 7]: 113%
nuclei count, normalised [1, 8]: 25.6%
nuclei count, normalised [1, 9]: 21.8%
nuclei count, normalised [1, 20]: 16%
nuclei count, normalised [1, 10]: 20.2%
p53-positive nuclei, normalised [2, 11]: 0.113% (inactive)
p53-positive nuclei, normalised [2, 12]: 48.4% (inactive)
p53-positive nuclei, normalised [2, 13]: 4.92% (inactive)
p53-positive nuclei, normalised [2, 21]: 8.28% (inactive)
p53-positive nuclei, normalised [2, 14]: 4.03% (inactive)
p53-positive nuclei, normalised [2, 15]: -0.107%
p53-positive nuclei, normalised [2, 16]: 2.03%
p53-positive nuclei, normalised [2, 17]: 0.196%
p53-positive nuclei, normalised [2, 22]: 0.472%
p53-positive nuclei, normalised [2, 18]: 0.419%

CCCCC[C@H](O)/C=C/[C@@H]1[C@@H](C/C=C\CCCC(=O)NCC)[C@@H](O)C[C@H]1O
nuclei count, normalised [1, 23]: 106%
nuclei count, normalised [1, 24]: 102%
p53-positive nuclei, normalised ([2]; concentration not given here): 0.015% (inactive)
p53-positive nuclei, normalised [2, 25]: -0.0692%

O=C(/C=C/c1cccc(C(=O)NO)c1)NO
nuclei count, normalised [1, 23]: 114%
nuclei count, normalised [1, 24]: 107%
p53-positive nuclei, normalised ([2]; concentration not given here): 0.114% (inactive)
p53-positive nuclei, normalised [2, 25]: 0.124%

O=C(C=Cc1cccc(S(=O)(=O)Nc2ccccc2)c1)NO
nuclei count, normalised [1, 3]: 108%
nuclei count, normalised [1, 4]: 107%
nuclei count, normalised [1, 5]: 94.6%
nuclei count, normalised [1, 19]: 58%
nuclei count, normalised [1, 6]: 52.5%
nuclei count, normalised [1, 7]: 101%
nuclei count, normalised [1, 8]: 95.8%
nuclei count, normalised [1, 9]: 77.3%
nuclei count, normalised [1, 20]: 40.2%
nuclei count, normalised [1, 10]: 30.4%
p53-positive nuclei, normalised [2, 11]: 3.46% (inactive)
p53-positive nuclei, normalised [2, 12]: 0.535% (inactive)
p53-positive nuclei, normalised [2, 13]: 5.33% (inactive)
p53-positive nuclei, normalised [2, 21]: 46% (active)
p53-positive nuclei, normalised [2, 14]: 76% (active)
p53-positive nuclei, normalised [2, 15]: 0.856%
p53-positive nuclei, normalised [2, 16]: 1.2%
p53-positive nuclei, normalised [2, 17]: 10.1%
p53-positive nuclei, normalised [2, 22]: 51%
p53-positive nuclei, normalised [2, 18]: 64.7%

O=S(=O)(NO)c1ccccc1
nuclei count, normalised [1, 23]: 71.3%
nuclei count, normalised [1, 24]: 77%
p53-positive nuclei, normalised ([2]; concentration not given here): 0.0111% (inactive)
p53-positive nuclei, normalised [2, 25]: -0.0732%

CCCCCCCCc1cccc(NC(=O)C(N)COP(=O)(O)O)c1 (centres undefined)
nuclei count, normalised [1, 26]: 114%
nuclei count, normalised [1, 27]: 118%
nuclei count, normalised [1, 28]: 113%
nuclei count, normalised [1, 6]: 108%
nuclei count, normalised [1, 29]: 110%
nuclei count, normalised [1, 30]: 108%
nuclei count, normalised [1, 31]: 107%
nuclei count, normalised [1, 10]: 101%
p53-positive nuclei, normalised [2, 32]: -0.108% (inactive)
p53-positive nuclei, normalised [2, 33]: 0.0439% (inactive)
p53-positive nuclei, normalised [2, 34]: -0.101% (inactive)
p53-positive nuclei, normalised [2, 14]: -0.166% (inactive)
p53-positive nuclei, normalised [2, 35]: 0.0125%
p53-positive nuclei, normalised [2, 36]: -0.0546%
p53-positive nuclei, normalised [2, 37]: -0.0401%
p53-positive nuclei, normalised [2, 18]: -0.218%

CCCCCCCCCCCCCCCCCCCC(=O)NCCO
nuclei count, normalised [1, 23]: 110%
nuclei count, normalised [1, 24]: 108%
p53-positive nuclei, normalised ([2]; concentration not given here): -0.151% (inactive)
p53-positive nuclei, normalised [2, 25]: -0.0865%

CCCCCc1ccc(C=CC(=O)Nc2ccccc2C(=O)O)cc1
nuclei count, normalised [1, 26]: 113%
nuclei count, normalised [1, 27]: 109%
nuclei count, normalised [1, 28]: 111%
nuclei count, normalised [1, 6]: 109%
nuclei count, normalised [1, 29]: 113%
nuclei count, normalised [1, 30]: 110%
nuclei count, normalised [1, 31]: 110%
nuclei count, normalised [1, 10]: 106%
p53-positive nuclei, normalised [2, 32]: -0.18% (inactive)
p53-positive nuclei, normalised [2, 33]: -0.17% (inactive)
p53-positive nuclei, normalised [2, 34]: -0.244% (inactive)
p53-positive nuclei, normalised [2, 14]: -0.204% (inactive)
p53-positive nuclei, normalised [2, 35]: -0.087%
p53-positive nuclei, normalised [2, 36]: -0.151%
p53-positive nuclei, normalised [2, 37]: -0.151%
p53-positive nuclei, normalised [2, 18]: -0.0182%
